Shown are actives, neighbours in structure and some others; about 7% of the full set was active somewhere.
JMJD2A Tudor inh = JMJD2A Tudor domain (human) inhibition. O75164. AlphaScreen JMJD2A-Tudor / H3K4me3 peptide binding. Potency, µM (top dose mostly 114 µM), inactives show at the top dose activity change, negative = inhibition, most hits filed as inhibitors. actives 4.4% (n = 390,000); note: potency is the fitted concentration of half-maximal effect; % is set by controls: 0 for no effect and ±100 for the full control effect; nearly all actives have a fitted effect of over 50% in size
PLK1 PBD block = PLK1 (human) polo-box domain binding inhibition; P53350; Plk1 PBD binding of FITC phosphopeptide, fluorescence polarization; Potency, µM, for the others: max response, negative = inhibition, most hits filed as inhibitors; actives 2.8% (n = 360,000); note: potency is the fitted concentration of half-maximal effect; series mostly up to about 57 µM; % is set by controls: 0 for no effect and ±100 for the full control effect; nearly all actives have a fitted effect of over 65% in size
GCN5L2 inh = GCN5L2 (KAT2A) acetyltransferase inhibition | Q92830 | GCN5L2 HAT assay, ThioGlo1 CoA-SH fluorescence | Potency, µM (highest dose often 58.9 µM), without a hit: at the highest dose activity change, negative = inhibition, usual class: inhibitors | actives 0.21% (n = 390,000) | AID 504327; note: potency is the fitted concentration of half-maximal effect; % is set by controls: 0 for no effect and ±100 for the full control effect
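Enzyme at 20nM final was mixed with library compounds for 15 min at room temperature. Peptide H3(1-25) at 75uM, acetyl-CoA at 70uM and ThioGlo1 at 50uM were then added. Plates were read immediately and after 20 min (Ex340nm/Em540nm).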
PI5P4K alpha inh = inhibitors of human PI5P4K alpha; PI5P4Kalpha enzyme, ADP-Glo luminescence, 60 min; active compounds read low; max response, %; P48426; actives 1.2% (n = 330,000); active = max response of -50% or lower; inconclusive = between -30% and -50%; inactive = -30% or higher; note: value at the top dose of about 77 µM; % is set by controls: 0 for no effect and ±100 for the full control effect
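Reactions run in 0.038 M HEPES pH 7.4, 0.28 mM EGTA, 0.1% CHAPS and 5% DMSO, with PI5P4Kalpha, substrate, compound and 5 microM ATP final, one hour at room temperature. Readout is ADP-Glo luminescence.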
HP1b binding inh = inhibitors of HP1-beta chromodomain binding to methylated histone tails | Potency, µM (doses to about 114 µM), without a hit: at the highest dose activity change, negative = inhibition, hits mostly inhibitors | P83916 | AlphaScreen HP1-beta / biotin-H3K9me3 peptide binding | actives 0.56% (n = 390,000); note: potency is the fitted concentration of half-maximal effect; nearly all actives have a fitted effect of over 70% in size
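HP1-beta protein (50 nM final) preincubated 30 min at room temperature with biotinylated H3(1-18)K9me3 peptide (50 nM) in PBS pH 7.4, 0.01% Tween-20, then compound added for 30 min. AlphaScreen streptavidin donor/nickel chelate acceptor beads (10 ug/mL final), 30 min dark, luminescence read.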
BAZ2B inh = inhibitors of human BAZ2B bromodomain. actives 4.4% (n = 360,000). AID 504333. Q9UIF8. AlphaScreen BAZ2B-H3K14Ac peptide displacement. Potency, µM (doses to about 114 µM), for the others: at the highest dose activity change, negative = inhibition, actives largely listed as inhibitors; note: potency is the fitted concentration of half-maximal effect; % is set by controls: 0 for no effect and ±100 for the full control effect; nearly all actives have a fitted effect of over 60% in size
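Complex of BAZ2B and biotin-H3K14Ac (50 nM apiece) forms over 30 min at RT, then faces library compounds up to 110 uM for another 30 min; AlphaScreen beads added, 20 min dark incubation, luminescence read.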
* hit, by the source's call; ? = inconclusive; · = no result given; [ ] = dose if it differs, or a comment. Unless noted, calls come from the whole dose curve; as a rule, active = well fitted curve in the direction sought with a large enough effect; inconclusive = small, poorly fitted or top-dose-only effect, or another doubt; inactive = no such curve, though single readings can be large; an effect the other way counts as inactive or inconclusive.

SMILES	JMJD2A Tudor inh	PLK1 PBD block	GCN5L2 inh	PI5P4K alpha inh	HP1b binding inh	BAZ2B inh
Cc1cc(C)cc(-n2ccnc2SCC(=O)Nc2cccc3ccccc23)c1	22µM*	·	3%	·	?	7.1µM*
CC1(C)Cc2c(C#N)c(OCC(=O)c3ccccc3)nc(-c3ccoc3)c2CO1	-20%[57.1 µM]	27µM*	-3%	-9	?	3%
CCc1ccc(NS(=O)(=O)c2[nH]ncc2C(=O)OC)cc1	56µM*	·	-3%	·	18%	?
CC(C)(C)n1nnnc1C(c1ccccc1)N1CCN(c2ccc(F)cc2)CC1 (stereo unspecified)	·	-10%	·	-2	·	·
C/C(=N\Nc1nc2c(s1)CCCC2)c1ccc(Cl)cc1	?	?	2%	2	-23%	45µM*
CC1=C(C(=O)OCc2ccccc2)C(c2ccccc2)NC(=O)N1CCCC(=O)O (stereo unspecified)	0%	-1%	-2%	-77*	63%	-4%
COc1ccc(CC(=O)NNc2ncnc3c2cnn3Cc2ccccc2)cc1OC	-26%	27µM*	-1%	0	?	-7%
CC(=O)c1cccc(NC(=O)c2c(N3CCCC3=O)c3cc(F)ccc3n2C)c1	-2%	·	4%	·	49%	-13%
[O-]/C(=C(\C(=S)Nc1cccc2ccccc12)[n+]1cccc(CO)c1)c1ccc(Cl)s1	?	-11%	-3%	3	-26%	32µM*
Cc1ccsc1/C=N/N1CCN(c2ccccn2)CC1	63µM*	-16%	-3%	3	-35%	40µM*
COc1ccc(Cc2[nH]n3c(=O)c(Cl)c(C)nc3c2-c2ccccc2)cc1	-6%	?	-1%	-2	40%	-3%
COc1ccc(Sc2ccc(/C=C3\C(=O)NN(c4ccccc4)C3=O)o2)cc1	?	6µM*	-28%	?	-26%	8.9µM*
CCc1cc2c(cc3c(=O)n(CCCC(=O)NCc4cccc(Cl)c4)ncn32)s1	-25%	·	-3%	·	18%	4%
COc1ccc(N2CCN(CCCNC(=O)Nc3ccccc3Cl)CC2)cc1	?	·	-12%	·	?	35µM*
COc1ccc(CCNC(=O)CSc2nnc(Cc3csc(N)n3)n2C)cc1OC	50µM*	-7%	0%	2	26%	22µM*
O=C(CNc1n[nH]c(=O)[nH]c1=O)N/N=C/C1CC=CCC1 (stereo unspecified)	-14%	-4%	-6%	-3	-17%	-3%
OCCN1CCN(C(=S)NCCc2ccccc2)CC1	0%[11.4 µM]	-20%	0%	0	27%	-2%
COc1ccccc1OCc1nc(C#N)c(NCc2ccco2)o1	-28%	-7%	-10%	0	-1%	?
COc1ccc(N=Cc2c(O)[nH]c3ccccc23)cc1	-14%	0%	-7%	·	8%	-7%
Nc1c2c(nc3ccc(Br)cc13)N(C1CCCCC1)CC2	·	·	-8%	·	·	16µM*
c1ccc2nc3c(nc2c1)CCc1nonc1-3	-8%	3%	-8%	·	23%	3%
O=[N+]([O-])c1ccccc1S(=O)NCc1c(Cl)cccc1Cl (stereo unspecified)	·	-5%	·	0	·	·
O=C1CC(N2CCN(S(=O)(=O)c3ccccc3F)CC2)C(=O)N1c1ccccc1F (stereo unspecified)	16µM*	6%	·	-2	?	·
Cc1cc(C(=O)OCC(=O)Nc2cc(S(=O)(=O)N(C)C)ccc2C)c2ccccc2n1	-15%	6%	-13%	-4	4%	-22%
CN(C(=S)Nc1ccc(Oc2ccccc2)cc1)c1ccc(O)cc1	56µM*	-17%	-15%	0	18µM*	?
SMILES	JMJD2A Tudor inh	PLK1 PBD block	GCN5L2 inh	PI5P4K alpha inh	HP1b binding inh	BAZ2B inh
Cc1nn(CCC(=O)NCc2cccc(Br)c2)c(=O)c2nn(-c3ccccc3)c(C)c12	-16%	·	-1%	·	14%	-39%
CC(C(=O)Nc1ccccc1F)N1CCN(C)CC1 (stereo unspecified)	·	·	0%	·	·	50µM*
Cc1c2c(=O)n(-c3nc4ccccc4s3)nc-2cc(O)n1Cc1ccccc1	-27%	-8%	?	-78*	18%	40µM*
CC12CCC(C(=O)NNc3ccccc3)(C(=O)C1=O)C2(C)C (stereo unspecified)	0%	-3%	0%	-2	44%	-4%
CN1CCN(c2ccc(NC(=O)c3ccc(-c4cccc([N+](=O)[O-])c4)o3)cc2)CC1	?	-8%	-4%	5	?	45µM*
CCCCn1c(N)c(N(CCOC)C(=O)c2ccc(-c3cccc(C(F)(F)F)c3)o2)c(=O)[nH]c1=O	-10%	-17%	-6%	7	10%	9%
CS(=O)(=O)c1ccc2nc(NC(=O)c3ccccc3)sc2c1	0%	-9%	-9%	-12	57%	3%
O=S(=O)(N=C(NS(=O)(=O)c1ccc(Cl)cc1)c1ccccc1)c1ccc(Cl)cc1	-22%	-12%	-9%	6	12%	·
O=[N+]([O-])c1ccc(Oc2ccc(F)cc2)c2ccncc12	?	-6%	-7%	-3	-34%	50µM*
O=C(CNC(=O)c1[nH]cnc1C(=O)NC(c1ccccc1)c1ccccc1)OCc1ccccc1	?	24µM*	-11%	-2	-3%	6%
COc1ccc(S(=O)(=O)Nc2ccc3c(c2)C(=O)N([C@@H](C)CO)C[C@H](C)[C@H](CN(C)CC2CC2)O3)cc1	-17%	-5%	-4%	-5	32%	·
CCC(C)NC(=O)C1CCC(CNS(=O)(=O)c2ccccc2)CC1 (stereo unspecified)	-17%	-3%	9%	-1	24%	-3%
Cn1cccc1-c1cc(C(=O)N/N=C/c2cccc(O)c2)[nH]n1	?	-24%	-9%	8	?	45µM*
Cc1cccc(C2=NN(c3ccccc3)[C@@H](C(=O)N3CCOC3=O)[C@@H]2c2ccc(F)cc2)c1	29%	6%	32µM*	13	158%	·
c1ccc(CCNc2ccccc2)cc1	·	·	0%	·	·	56µM*
O=S(=O)(c1ccccc1C(F)(F)F)N1CCN(c2nc(-c3cccs3)nc3ccccc23)CC1	-11%	·	·	·	54%	·
COCCN(C(=O)COC(=O)c1cccs1)c1c(N)n(Cc2ccccc2)c(=O)[nH]c1=O	5%	3%	?	-1	25%	-3%

Screening data: PubChem, National Center for Advancing Translational Sciences (NCATS)
